40 compounds from PubChem BioAssay (EPA / NIEHS) can be followed below.

Usually AC50 stands for the midpoint of the concentration-response curve, whichever way the signal moves.

Active and inactive are the calls of the source. The calls were made as follows: active = hit-call score of the fitted dose curve at least 0.9, where 1 is the maximum; inactive = score below 0.9.

The nature of this assay: ATG_ERE_CIS: Attagene CIS-FACTORIAL HepG2 Assay for Estrogen Response Element (ERE) (AID 2282940). The conditions noted are these: HepG2 ERE cis-reporter, Attagene RNA transcript; actives raise or lower the signal. The protocol:
ATG_CIS is a cell-based, multiplexed-readout assay that uses HepG2, a human liver cell line, with measurements taken at 24 hours after chemical dosing in a 24-well plate.ATG_ERE_CIS is one of 52 assay component(s) measured or calculated from the ATG_CIS assay. It is designed to make measurements of mRNA induction, a form of inducible reporter, as detected with fluorescence intensity signals by Reverse transcription polymerase chain reaction (RT-PCR) and Capillary electrophoresis technology.Data from the assay component ATG_ERE_CIS was analyzed into 1 assay endpoint. This assay endpoint, ATG_ERE_CIS, was analyzed with bidirectional fitting relative to DMSO as the negative control and baseline of activity. Using a type of inducible reporter, measures of mRNA for gain or loss-of-signal activity can be used to understand the reporter gene at the transcription factor-level as they relate to the gene ESR1. Furthermore, this assay endpoint can be referred to as a primary readout, because this assay has produced multiple assay endpoints where this one serves a reporter gene function. To generalize the intended target to other relatable targets, this assay endpoint is annotated to the nuclear receptor intended target family, where the subfamily is steroidal.
Human liver HepG2 cells are transiently transfected with multiple reporter transcription units (MRTUs) in 6-well plates using FuGene 6 reagent (Roche; 3 ml FuGene/1 mg DNA). The MRTU constructs are regulated by a cis-regulating element (promoter). […] A major difference between the CIS and TRANS system is that in CIS activities of endogenous TFs are measured, whereas the TRANS assay evaluates changes in activities of exogenous, chimeric NR-Gal4 proteins. […] At the end of 24 hour incubation, total RNA was isolated using TriZol reagent (Invitrogen). The isolated RNA is then reverse-transcribed using oligo(dT) primer and Mo-MLV reverse transcriptase (Invitrogen) with DNAse I (Ambion) treatment for 30 min. The one-tenth of the produced cDNA was amplified by PCR using Taq DNA polymerase (Invitrogen) and two reporter sequence-specific primers. The PCR products were fluorescently labeled by primer extension with 6-arboxyfluorescein (6-FAM) 5'-labeled reporter sequence-specific primer (2 min at 95 C, 20 s at 68 C and 10 min at 72 C) and these products were digested with 5U of HpaI (New England Biolabs) for 2h at 37 C. The fragments were purified using Qiaquick PCR columns (Qiagen), analyzed on an ABI 3130xL genetic analyzer (Applied Biosystems) with peak positions identified by using a set of X-rhodamine (ROX)-labeled MapMarker1000 molecular weight standards (BioVentures). The raw capillary electrophoresis data was processed using Attagraph software (Attagene).
In the case of `C=C(C)C(=O)OCc1ccccc1`, the outcome was inactive. Same read-out and setting: for `OCC(CO)(CO)COCC(CO)(CO)CO` the value was “inactive”.

Turning to `CC(=O)O[C@H](CC(=O)[O-])C[N+](C)(C)C`, the call was inactive. Still for that read-out and setting: the same measure for `NC(=O)Nc1ccc(Cl)cc1`: “inactive”. Still for that read-out and setting: the same measure for `Clc1ccc2c(c1)C(N1CCNCC1)=Nc1ccccc1O2`: “inactive”.

Turning to `CC(CCO)CCc1ccccc1` (stereo not given), the AC50 was 24.2 µM (active).

`c1ccc2sc(SN(C3CCCCC3)C3CCCCC3)nc2c1`: the result was inactive.

`COc1nc(C)nc(N)n1`: the outcome was inactive. Same read-out and setting: the same measure for `O=C(O)CCSCCC(=O)O`: “inactive”. As to `CN(CCOc1ccc(CC2SC(=O)NC2=O)cc1)c1ccccn1` (stereo not given), the AC50 was 0.0823 µM (active). On to `CC(C)=CCO`, for which the compound was classed as inactive. Same read-out and setting: for `CC(=O)/C=C/C1=C(C)CCCC1(C)C` the value was “inactive”. On the same count and under the same terms, for `Cc1ccccc1C=O` the value was “inactive”; for `Cc1ncc([N+](=O)[O-])n1C`, “inactive”.

As for `CC(C)C(C)(C)C(C)(C)C(C)(C)S`, the compound was classed as inactive. Still for that read-out and setting: the same measure for `CC(c1cc2ccccc2s1)N(O)C(N)=O` (stereo not given): “inactive”; for `CCCCOCCOCCOCCOCCO`: “inactive”.

In the case of `Cc1ccc(S)cc1`, the outcome was inactive. Still for that read-out and setting: the same measure for `CCCCCCCCCC=O`: “inactive”. On the same count and under the same terms, for `CC1(C)[C@H](C(=O)OCc2cccc(Oc3ccccc3)c2)[C@@H]1C=C(Cl)Cl` the value was “inactive”. Turning to `CC(=O)[C@H]1CC[C@H]2[C@@H]3CC=C4C[C@@H](O)CC[C@]4(C)[C@H]3CC[C@]12C`, the AC50 is 2.32 µM (active). `CCCC(=O)C(C)=O`: the compound was classed as inactive.

Regarding `CN1[C@@H]2CC(OC(=O)[C@H](CO)c3ccccc3)C[C@H]1[C@@H]1O[C@@H]12` (stereo not given in full), the result was inactive. With `OC1C(O)C(O)C(O)C(O)C1O` (stereo not given), the call was inactive. Regarding `CC(=O)Nc1ccc(CC(=O)O)cc1`, the result was inactive. The same measure, in the same setting: for `Cc1ccc2sc3cccc(C)c3c2c1` the value was “inactive”. Still for that read-out and setting: the same measure for `CCn1c2ccccc2c2cc(N)ccc21`: “inactive”. Still for that read-out and setting: the same measure for `O=C(O)c1cccc(C(F)(F)F)c1`: “inactive”.

As to `CC(=O)OCCC(C)CC(C)(C)C` (stereo not given), the compound was called inactive. Regarding `C#C[C@]1(O)CC[C@H]2[C@@H]3CCC4=Cc5oncc5C[C@]4(C)[C@H]3CC[C@@]21C`, the AC50 was 0.83 µM (active).

Consider `COc1cc2ncnc(Nc3cccc(Cl)c3)c2cc1OC`, for which the compound was classed as inactive. Same read-out and setting: for `OCCN1CCNCC1` the value was “inactive”.

Turning to `CCCCCCCCC`, the AC50 is 63.2 µM (active). In the case of `CCOC(=S)SSC(=S)OCC`, the compound was classed as inactive. Turning to `CC(=O)[O][Al][O]C(C)=O`, the compound was called inactive. Consider `COc1ccc(Nc2ccccc2)c(C)c1`, for which the AC50 was 19.6 µM (active).

Turning to `Nc1ccc(S(=O)(=O)O)c(N)c1`, the compound was called inactive.

Consider `O=C1c2ccccc2C(=O)N1SC1CCCCC1`, for which the AC50 was 66.4 µM (active). In the case of `C=C(C)C(=O)Nc1ccc(Cl)c(Cl)c1`, the compound was called inactive.

For `O=C(O)CCCCC1CCSS1` (stereo not given), the compound was called inactive.
